Screening data: PubChem BioAssay, several laboratories
NSD2 HMT inh – NSD2 (human) methyltransferase inhibition; inhibition, % at 12.5 µM; NSD2 peptide methylation, AlphaScreen, 120 min; AID 743445; O96028; 310,000 tested, 0.54% active; in the data active = inhibition above about 50%
N-glyco inh – blocks N-linked glycosylation in D54 reporter cells | 360,000 tested, 0.23% active | D54 ERlucT glycosylation luciferase reporter, 24 h; percent of 100 nM tunicamycin response | reporter increase, % at 12.5 µM;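 active = mean luciferase reporter signal, scaled so untreated is 0 and the glycosylation-blocking control 100, at or above a set limit in every replicate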;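 also: luciferase carries N-glycosylation sites so blocking glycosylation raises the light; 0% = median of neutral control wells and 100% = median of 100 nM tunicamycin wells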
CaV13 FRET inh – Disruptors of the CACNA1D IQ motif to Ca2+-dependent inactivation inhibitor domain association, primary screening, Förster resonance energy transfer in intact living … | HEK cells, CFP/YFP FRET ICDI-IQ, plate reader, 10 min; percent FRET-ratio fall versus neutral wells | inhibition, % at 12.3 µM | 340,000 tested, 0.098% active;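 active = mean replicate inhibition of at least 30% and at least 1% of replicates passing that level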;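 also: 0% = median of the neutral control wells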
ATG4B inhibitor – inhibitors of human ATG4B cysteine protease | 340,000 tested, 0.51% active | inhibition, % at 8.33 µM | Q9Y4P1 | ATG4B cleavage of LC3-PLA2, NBD-HPC fluorescence, 1 h; in the data active = inhibition above about 40%
Target sequence (Q9Y4P1 whole entry, looked up): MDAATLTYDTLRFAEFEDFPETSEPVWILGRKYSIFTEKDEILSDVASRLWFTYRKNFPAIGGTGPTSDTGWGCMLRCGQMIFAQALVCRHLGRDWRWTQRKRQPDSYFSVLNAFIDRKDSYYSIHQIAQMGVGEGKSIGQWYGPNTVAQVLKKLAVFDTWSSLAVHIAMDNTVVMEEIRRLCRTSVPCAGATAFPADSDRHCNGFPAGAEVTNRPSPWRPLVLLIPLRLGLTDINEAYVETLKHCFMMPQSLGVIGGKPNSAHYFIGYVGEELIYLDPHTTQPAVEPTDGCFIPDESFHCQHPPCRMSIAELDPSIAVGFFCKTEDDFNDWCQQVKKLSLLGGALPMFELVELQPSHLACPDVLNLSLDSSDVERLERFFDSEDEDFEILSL
DSG3 Ab inh – human desmoglein-3 autoantibody binding inhibition; 310,000 tested, 0.48% active; binding (percent of control), % at 10 µM; DSG3-coupled beads, scFv-anti-DSG3-GFP binding, flow cytometry; hits give low values; AID 588358; P32926;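 active = binding more than 3 SD below its plate's average and above zero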;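 also: hits lower antibody fragment binding to DSG3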
Vif inh – inhibitors of HIV Vif | HEK293T cells, Vif self-association by quenched fluorescence, imaging, 24 h | inhibition, % at 7.49 µM | 340,000 tested, 0.35% active | AID 602346; in the data active = inhibition above about 50%, passing the limit was not always enough
* hit, by the source's call; ? = inconclusive; nt = no result given. An excerpt weighted towards active compounds, which were near 1.9% of everything screened.

SMILES	NSD2 HMT inh	N-glyco inh	CaV13 FRET inh	ATG4B inhibitor	DSG3 Ab inh	Vif inh
CC1CN(Cc2nc3c(c(=O)n(C)c(=O)n3C)n2CC(O)CO)CC(C)O1 (stereo not drawn)	21	3	-5	4	nt	-8
CCCN(Cc1ccccc1)C(=S)Nc1ccc(OC(F)F)cc1	-5	-1	-6	-3	105	5
O=C(NCCN1C(=O)S/C(=C\c2cccnc2)C1=O)c1ccc([N+](=O)[O-])s1	nt	2	-6	-6	46	-10
C/C(=N\NC(=O)c1ccccc1Cl)c1ccccn1	-3	-17	-4	-7	61*	0
CC(C)c1ccc(NC(=O)CN2C(=O)COc3ccc(S(=O)(=O)N4CCOCC4)cc32)cc1	0	-2	-5	-4	74*	9
CCCCNC(=O)NNC(=O)COc1cccc(C)c1C	-2	2	-5	0	102	4
COc1ccc(/C=C/C(=O)NC(=S)NNC(=O)c2ccco2)cc1OC	-1	-1	-7	-5	86	8
Cc1cnc(NC(=O)c2cc3c(C)nn(-c4ccccc4)c3s2)s1	1	0	-7	0	95	53*
CCOC(=O)/C(C#N)=C/c1cc(C)n(-c2ccc(C)cc2)c1C	0	-13	-5	-2	105	71*
N#Cc1ccc2[nH]cc(C3c4cc(F)ccc4C=C(c4ccsc4)N3c3ccc(C#CCCO)cc3)c2c1 (stereo not drawn)	nt	nt	-5	nt	nt	nt
O=C(NCc1ccncc1)/C(=N/O)c1ccccc1	-1	0	-4	-2	75*	-8
COC(=O)c1ccc(C2NC(=O)CCC2[N+](=O)[O-])cc1 (stereo not drawn)	15	1	-9	6	111	-3
Cc1cc2c(N=O)c(NO)ccc2[nH]1	8	11	nt	-2	95	54*
CCOC(=O)C1CCN(c2c(N3CCN(Cc4ccccc4)CC3)c(=O)c2=O)CC1	nt	28*	-6	-2	97	9
CC(NC(=O)C(CC(=O)OC(C)(C)C)NC(=O)OC(C)(C)C)C(N)=O (stereo not drawn)	-2	1	-4	-2	104	55*
COc1ccc2nc(NC(=O)CSc3nnnn3C)sc2c1	40	2	1	-2	-8.1*	4
COc1ccccc1C1CC(c2ccc(NS(C)(=O)=O)cc2)=NN1S(=O)(=O)c1ccccc1 (stereo not drawn)	0	-2	-3	-17	110	-1
O=C(Nc1ccc(N2CCOCC2)cc1)c1ccc2nc(-c3ccco3)c(-c3ccco3)nc2c1	1	0	-9	11	2.0*	-2
CCCN(CCC)CCCNC(=O)CC(C(=O)N1CCc2ccccc21)n1ccnc1 (stereo not drawn)	22	1	-4	8	104	nt
CCOc1ccc(OCC(=O)Nc2ccccc2C(F)(F)F)cc1	1	2	-11	12	98	-2
Cc1nc(NC(=O)COC(=O)CCc2nc3ccccc3s2)c(Cl)cc1Cl	-3	2	-7	-3	99	7
CC(=O)c1cccc(CN2CCC(CO)(CCOc3ccccc3)CC2)c1	2	0	-21	-3	114	-3
COc1ccc(/C=N/n2c(-c3ccc(C)cc3)n[nH]c2=S)cc1OC	0	3	-4	-7	112	99*
O=C(CN1C(=O)c2cccnc2Oc2ccc(Cl)cc21)Nc1ccccc1F	nt	-3	-11	4	118	-2
Cc1ccc(S(=O)(=O)NNC(=O)Nc2ccc(Cl)c(Cl)c2)cc1	-1	1	-3	-1	94	16
SMILES	NSD2 HMT inh	N-glyco inh	CaV13 FRET inh	ATG4B inhibitor	DSG3 Ab inh	Vif inh
COc1ccc(Nc2c3ccccc3nc3ccccc23)cc1	10	42*	-6	12	109	-2
CCOC1=C2[C@H](c3ccccc3Cl)N(S(=O)(=O)c3ccc(C)cc3)C[C@H]2C(C#N)(C#N)C(C#N)(C#N)C1	nt	10	-6	nt	nt	nt
COc1ccccc1N=CC1=C(O)CC(c2ccccc2)CC1=O (stereo not drawn)	-1	28*	-7	1	111	-1
Cc1ccc(NC(=O)COC(=O)c2cc(Cl)ccc2[N+](=O)[O-])cc1	3	1	-3	1	101	10
Cc1c(C#N)c(N)nc2c3c(sc12)NC(=O)CC3c1ccccc1 (stereo not drawn)	65*	18	-4	4	41	-2
CCC(CO)Oc1cc(NCc2ccc(Cl)cc2)c2ncn(C(C)C)c2c1 (stereo not drawn)	nt	7	-13	-3	109	106*
O=c1oc2cc(O)ccc2cc1S(=O)(=O)c1ccccc1	-7	0	31*	4	100	8
COc1ccc(CNC(=O)CN(C(=O)c2snc(C(N)=O)c2N)c2cccc(F)c2)cc1	2	1	-3	-5	?	33
Cc1cc2nc3c(=O)[nH]c(=O)[nH]c3nc2c([N+](=O)[O-])c1N	nt	4	-161	-7	35*	10
O=C(COc1cc2oc(=O)c3c(c2cc1Cl)CCC3)Nc1cccnc1	-6	0	-2	9	77*	3
CN1CCc2cc3c(c4c2[C@H]1[C@H](O)c1ccccc1-4)OCO3	nt	33*	-10	-9	103	-4
COc1ccc(-c2cc(C(F)(F)F)n3nc(C(=O)NCc4ccco4)cc3n2)cc1	nt	-1	nt	-15	101	-1
O=C(c1cc(Br)ccc1OC(F)F)N1CCN2CCCC2C1 (stereo not drawn)	0	0	-7	-4	nt	6
CCn1ncc(C2=NOC(C(=O)NCc3ccc(Cl)cc3)C2)c1C (stereo not drawn)	1	36*	-9	6	108	-5
C[C@]12CC[C@@H]3c4ccc(O)cc4CC[C@H]3[C@@H]1CC[C@@H]2O	nt	1	-5	-3	53*	-2
O=C1CCCN1CCCNc1ncnc2c1[nH]c1ccc(Cl)cc12	1	2	nt	-4	104	-1
O=C(O)c1cccc(N2C(=O)/C(=C/c3ccc(SCc4ccc(Cl)cc4)o3)SC2=S)c1	112*	4	-5	28	91	2
CCc1ccc(C(=O)/C=C2\Sc3ccccc3NC2=O)cc1	-1	2	-4	56*	116	12
Cc1ccc(CNC(=O)C2(C)CCN2C(=O)Cc2ccc(-c3ccccc3)cc2)cc1 (stereo not drawn)	5	-3	-6	nt	nt	-31
CCC1CN(C(=O)NCc2ccc(F)cc2)c2cc(Cl)ccc2O1 (stereo not drawn)	-8	-4	-20	11	111	3
CCn1cc(C(=O)OCC(=O)c2ccccc2)c(=O)c2ccc(C)nc21	nt	1	nt	7	109	-1
CN1CCC(N(C)C(=O)c2ccccc2F)CC1	0	1	-5	-10	84	10
Cc1ccc(-n2c(SCC(=O)Nc3ccc4c(c3)OCO4)nnc2-c2cccs2)cc1	nt	-3	-5	-3	99	76*
